# In the library only some 7.2% were active in any assay of this set; here they are far more common.
# FMDV inh: High Throughput Screening for Foot and Mouth Disease Virus Antivirals; Potency, µM (titrated, usually from 57.9 µM), for the others: at the top dose activity change, negative = inhibition, usual class: inhibitors; hit rate 1.2% among 410,000; FMDV antiviral cell-based qHTS; AID 1159524, 2015; calls by dose curve; tested in HEK293T cells; also: read-out not given here; nearly all actives have a fitted effect of over 45% in size
# Marburg entry inh: qHTS for inhibitors of binding or entry into cells for Marburg Virus; Marburg virus pseudotyped entry inhibition, cell reporter; Potency, µM (series often up to 37.8 µM), for the others: top-dose activity change, negative = inhibition, actives largely listed as inhibitors; hit rate 1.8% among 300,000; AID 540276, 2011; calls by dose curve; tested in HEK293 cells
# RE007 growth inh: qHTS Assay for Inhibitors of the HIV-1 protein Vpr | S. pombe RE007 Vpr strain, BacTiter-Glo ATP luminescence, 24 h | Potency, µM (highest dose often 92.2 µM), for the others: at the highest dose activity change, negative = less growth, actives largely listed as inhibitors | hit rate 0.21% among 360,000 | AID 651644, 2012; active = well fitted falling curve with a large enough effect; inconclusive = small, poorly fitted or top-dose-only effect; inactive = no such curve, though single readings can be large or run the other way; also: nearly all actives have a fitted effect of over 50% in size
#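 Fission yeast strain RE007, carrying one chromosomally integrated HIV-1 vpr copy, was seeded at OD 0.01 in PMG+AL medium with 23 nL pinned compound. After 24 h at 30 °C and 99% humidity, viability was read by BacTiter-Glo luminescence.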
# HCV inhibitor: qHTS Assay for Inhibitors of Hepatitis C Virus (HCV); AID 651820, 2012; Potency, µM (titrated, usually from 41.8 µM), inactives show at the top dose activity change, negative = inhibition, usual class: inhibitors; Huh7.5.1 HCVcc-Cre infection, luciferase reporter, 44 h; hit rate 3.4% among 340,000
#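 Cells seeded at 1,000/well and cultured 4 h, then compounds added followed by HCVcc-Cre virus (~0.5 moi). After 44 h further culture, luciferase substrate was added, plates held 15 min at room temperature, and luminescence read for 15 sec.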
# Lassa entry inh: qHTS for Inhibitors of binding or entry into cells for Lassa Virus. Lassa virus pseudotype entry inhibition, cell reporter. Potency, µM (titrated, usually from 37.9 µM), for the others: top-dose activity change, negative = inhibition, actives largely listed as inhibitors. hit rate 1.2% among 300,000; calls by dose curve; tested in HEK293 cells; also: nearly all actives have a fitted effect of over 50% in size
# Sm TGR block: qHTS Assay for the Inhibitors of Schistosoma Mansoni Peroxiredoxins; purified TGR, DTNB reduction, TNB absorbance 405 nm; Schistosoma mansoni thioredoxin glutathione reductase (TGR), Q962Y6; AID 485364, 2010; hit rate 3% among 360,000; Potency, µM (doses to about 114 µM), without a hit: at the top dose activity change, negative = inhibition, hits mostly inhibitors; also: nearly all actives have a fitted effect of over 60% in size
#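 First, TGR (20 nM dispensed) and NADPH were mixed with compound. Second, a 15 min room-temperature incubation followed. Third, further NADPH and then DTNB were added to start the reaction. Finally, TNB absorbance was monitored kinetically.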
# The depositor's hits bear a star; ? = inconclusive; nt = no result given; ! = a repeat was not active; [ ] = dose if it differs, or a comment. Unless noted, calls follow the shape of the dose curve; as a rule, active = well fitted curve in the direction sought with a large enough effect; inconclusive = small, poorly fitted or top-dose-only effect, or another doubt; inactive = no such curve, though single readings can be large; an effect the other way counts as inactive or inconclusive. % is scaled to controls: 0 for no effect and ±100 for the full control effect; potency is read from the fitted curve at half-maximal effect.
SMILES,FMDV inh,Marburg entry inh,RE007 growth inh,HCV inhibitor,Lassa entry inh,Sm TGR block
C#CCOCCOCCOCCNc1nc(N2CCN(C(=O)[C@H](CCC(=O)O)n3cc(C(N)CO)nn3)CC2)nc(N2CCN(C(=O)[C@H](Cc3ccc(O)cc3)n3cc(C(N)CC(C)C)nn3)CC2)n1 (stereo partly specified),nt,nt,nt,nt,nt,10µM*
Cc1cnn(-c2nc(-c3cccs3)cc(C(F)(F)F)n2)c1,?,1%,2%,10µM*,7%,-9%
COc1ccc(NC(=O)CCNS(=O)(=O)c2ccc3c(c2)CCCC(=O)N3)cc1,6%,nt,nt,nt,-4%[46.1 µM],-2%
CCOc1cc(NC(=O)CCl)c(OCC)cc1NC(=O)CCl,?,?,6%,?,?,?
Cc1ccc(Cl)cc1Nc1nn2c(=O)c3ccc(C(=O)NC4CCCCC4)cc3nc2s1,-27%,nt,nt,nt,?,-2%
N[C@H](Cn1ccc(=O)[nH]c1=O)C(=O)O,nt,3%,nt,nt,nt,nt
CCN(CC)CCNC(=O)c1cnn(-c2nccc(-c3cc4ccccc4o3)n2)c1C,-9%,nt,nt,nt,nt,nt
Cc1cc(N2CCCC2)ccc1NC(=O)COc1cccc(C(F)(F)F)c1,4%,nt,-14%,13µM*,nt,-1%
CCCCSCCCNC(=O)C1CCC(CNS(=O)(=O)c2c(C)cc(C)cc2C)CC1 (stereo unspecified),5%,nt,nt,nt,8%[46.1 µM],-4%
CCCCOc1ccc(C(=O)C(CN2CCOCC2)c2ccccc2)cc1 (stereo unspecified),18µM*,?,-5%,?,?,6%
O=C1c2ccccc2C(Nc2cccc(C(F)(F)F)c2)N1Cc1ccco1 (stereo unspecified),?,14µM*,-1%,?,?,0%
C=CCn1c(SCC(=O)NCC2CCCO2)nc2scc(-c3ccccc3)c2c1=O (stereo unspecified),-19%,0%[46.1 µM],11%,?,0%[46.1 µM],1%
CC(C)CC(N(C)C)C1(c2ccc(Cl)cc2)CCC1 (stereo unspecified),?,nt,?,3.5µM*!,nt,nt
CC(Cl)=CCn1c(NCCc2ccccc2)nc2c1c(=O)n(C)c(=O)n2C,13µM*,nt,-10%,nt,nt,nt
COc1ccc(C2=Nn3c(nnc3-c3ccc(OC)cc3)SC2)cc1,?,?,-9%,3.5µM*,1.3µM*,7%
Cc1ccccc1C(=O)N1CCN(c2ccc(NC(=O)CSc3ccc(Cl)cc3)cc2)CC1,?,11µM*,-13%,11µM*,?,7%
N#Cc1c(-c2ccco2)cc(-c2ccccc2)[nH]c1=O,-6%,nt,3%,-7%,nt,8.9µM*
CCCCC[C@H](O)/C=C/C1C(=O)C=C[C@H]1C/C=C\CCCC(=O)OC (stereo partly specified),25µM*,nt,3%,?,nt,nt
O=S(=O)(c1ccc2ccccc2c1)N1CCN(C2CCN(Cc3ccccc3)CC2)CC1,?,?,-6%,22µM*,?,-18%
COc1ccc(C(=O)Nn2c(SCc3cccc([N+](=O)[O-])c3)nc3ccccc3c2=O)cc1,?,8.9µM*,9%,?,3.3µM*,22%
CCCC1O[C@@H]2C[C@H]3[C@@H]4CCC5=CC(=O)C=C[C@]5(C)[C@H]4[C@@H](O)C[C@]3(C)[C@]2(C(=O)CO)O1 (stereo partly specified),-8%,9.2µM*,-9%[18.4 µM],1%[8.37 µM],?,-1%
N=C(N)SCCN,-2%,35µM*!,-10%,-13%,22%,-7%
CC(C)c1cc(C(C)C)c(S(=O)(=O)N2CCNCC2)c(C(C)C)c1,-7%,10µM*,-2%,6%,?,nt
COCCN(Cc1ccco1)C(=O)C1CCCN(c2ncnc3c2nc2n3CCCCC2)C1 (stereo unspecified),19%,?,-1%,7%,11µM*,-3%
CC(=O)N1C=Cc2c(c(C)c3c([nH]c4ccccc43)c2C)C1,nt,nt,nt,nt,nt,-6%
SMILES,FMDV inh,Marburg entry inh,RE007 growth inh,HCV inhibitor,Lassa entry inh,Sm TGR block
Cc1c(N=Nc2c(-c3ccc([N+](=O)[O-])cc3)[nH]n(C(N)=S)c2=O)cccc1[N+](=O)[O-],?,2.8µM*,10%,8.9µM*,?,-14%
O=C(NCCN1CCOCC1)c1cc2n(n1)[C@@H](C(F)(F)F)C[C@H](c1ccc(F)cc1)N2,nt,28%,nt,nt,nt,nt
COc1ccc(NC(=O)C2CCC(C(C)(C)C)CC2)cc1S(=O)(=O)N1CCCCC1 (stereo unspecified),18µM*,11µM*,8%,-29%,?,0%
COc1ccccc1CNC(=O)c1ccc2c(=O)n(CC3CCCO3)c(=S)[nH]c2c1 (stereo unspecified),-29%,-18%[46.1 µM],5%,?,4%,-8%
Cc1noc(C)c1C(=O)Nc1cc(Cl)ccc1N1CCOCC1,-24%,nt,13%,10µM*,nt,5%
Cc1ccc(NC(=O)c2ccc(NCCCN3CCOCC3)c([N+](=O)[O-])c2)cc1Cl,32µM*,?,-1%,11µM*,?,-2%
CC(C)(C)C(=O)N1CCN(c2nc3ccc(Cl)cc3s2)CC1,-26%,3%[46.1 µM],-7%,-6%,7%[46.1 µM],6%
O=C(NCc1cccc(Cl)c1)c1cc(COc2ccc3ncccc3c2)on1,16µM*,?,?,6.3µM*,?,7%
CCOC(=O)c1ccc(NC2(c3ccccc3)C(=O)c3ccccc3C2=O)cc1,-9%,nt,nt,nt,?,0%
Cc1ccsc1CCN1C(=O)N(c2ccccc2)C(=O)C1CC(=O)Nc1ccc(Cl)cc1 (stereo unspecified),13%,?,nt,nt,-29%[46.1 µM],-1%
CCN1C(N(C)CCOC)=NC(c2cccc(F)c2)C(C(=O)OC)=C1C (stereo unspecified),nt,-24%[14.2 µM],nt,nt,?,nt
CCCn1c(=O)c(C(=O)NCc2ccccc2Cl)c(O)c2ccccc21,-14%,1%,-9%,13µM*,?,-10%
O=S(=O)(NCc1cccc(Br)c1)c1ccc(-c2cc(C(F)(F)F)on2)s1,-19%,nt,nt,nt,17%[46.1 µM],10%
C[C@H]1Cc2c(-c3ccccc3)nc3c(c2CO1)CN(C(=O)Nc1cccc(C#N)c1)CC3,nt,-24%[14.2 µM],nt,nt,nt,nt
CCOC(=O)c1cc(-c2ccc(Cl)cc2)nc2c1c(C)nn2CCC#N,-12%,?,5%,?,1%,8%
CN(C)c1ccc(/C=N/NC(=O)c2ccccn2)cc1,-79%,?,-23%,-8%,?,0%
CCOc1ccccc1CNC(=O)CCn1ccc2cc(S(=O)(=O)N3CCC(C)CC3)ccc21,-2%,nt,nt,nt,0%[46.1 µM],2%
CCC(=O)Nc1cccc(C(=O)/C=C/c2cc(Br)ccc2OC)c1,8.9µM*,?,-15%,11µM*,11µM*,?
Cc1cc(C)c(CN2CCC(CO)(CCOc3ccccc3)CC2)cc1C,-26%,11µM*,-5%,?,?,-7%
CCc1ccc(NC(=O)COC(=O)/C=C/c2ccco2)cc1,0%,19%,-14%,19%,0%[46.1 µM],nt
Cc1sc(NC(=O)c2cc(-c3ccccc3)nc3ccccc23)c(C(N)=O)c1C,-25%,?,1%,13µM*,-15%,0%
Cc1cc(NC(=S)NC(=O)c2ccco2)c2ccccc2n1,?,?,-20%,?,-20%,?
NC(C(=O)O)c1cc(O)cc(O)c1 (stereo unspecified),5%,nt,nt,nt,nt,nt
CCC(=O)N1CCc2cc(Br)cc(S(=O)(=O)N3CCCC(C(=O)Nc4ccc(OC)cc4OC)C3)c21 (stereo unspecified),-1%,-5%[46.1 µM],nt,nt,-6%[46.1 µM],7%
